Compound activity as filed in PubChem BioAssay.
DNA Pol III inh: qHTS Assay for Inhibitors of DNA Polymerase III Holoenzyme System | reconstituted DNA polymerase III holoenzyme replication, biochemical | Potency, µM (series often up to 57.1 µM), without a hit: at the highest dose activity change, negative = inhibition | 71,000 tested, 0.25% active | AID 603, 2007; note: potency is the fitted concentration of half-maximal effect; % is set by controls: 0 for no effect and ±100 for the full control effect
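Reconstituted *E. coli* holoenzyme (0.35 nM Pol III, 1 nM beta, 154 nM SSB, 2 nM primase) was preincubated with compound for 15 min at RT. Synthesis on 1.4 nM ssM13Gori ran 35 min, then was stopped with PicoGreen/EDTA and read as dsDNA fluorescence.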
p53ts 39C kill: qHTS Screen for Compounds that Selectively Target Cancer Cells with p53 Mutations: Cytotoxicity of p53ts Cells at the Nonpermissive Temperature | H1299-p53A138V viability at 39C, ATP luminescence, 24 h | Potency, µM (top dose mostly 46.1 µM), for inactives: at the highest dose activity change, negative = cell killing, most hits filed as cytotoxic | AID 902, 2007 | 130,000 tested, 1.5% active; note: potency is the fitted concentration of half-maximal effect; % is set by controls: 0 for no effect and ±100 for the full control effect; nearly all actives have a fitted effect of over 55% in size
Tau fil binding: qHTS Assay for Tau Filament Binding; Microtubule-associated protein tau (Homo sapiens), P10636; recombinant tau filaments, thioflavin S fluorescence, 15 h; filaments grown with octadecylsulfate alongside compound; Potency, µM (doses to about 57.1 µM), without a hit: at the highest dose activity change, negative = inhibition; 71,000 tested, 2% active;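 note: potency is the fitted concentration of half-maximal effect; % is set by controls: 0 for no effect and ±100 for the full control effect; actives lower thioflavin S fluorescence by blocking filaments or displacing dye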
Target sequence (P10636 whole entry, looked up): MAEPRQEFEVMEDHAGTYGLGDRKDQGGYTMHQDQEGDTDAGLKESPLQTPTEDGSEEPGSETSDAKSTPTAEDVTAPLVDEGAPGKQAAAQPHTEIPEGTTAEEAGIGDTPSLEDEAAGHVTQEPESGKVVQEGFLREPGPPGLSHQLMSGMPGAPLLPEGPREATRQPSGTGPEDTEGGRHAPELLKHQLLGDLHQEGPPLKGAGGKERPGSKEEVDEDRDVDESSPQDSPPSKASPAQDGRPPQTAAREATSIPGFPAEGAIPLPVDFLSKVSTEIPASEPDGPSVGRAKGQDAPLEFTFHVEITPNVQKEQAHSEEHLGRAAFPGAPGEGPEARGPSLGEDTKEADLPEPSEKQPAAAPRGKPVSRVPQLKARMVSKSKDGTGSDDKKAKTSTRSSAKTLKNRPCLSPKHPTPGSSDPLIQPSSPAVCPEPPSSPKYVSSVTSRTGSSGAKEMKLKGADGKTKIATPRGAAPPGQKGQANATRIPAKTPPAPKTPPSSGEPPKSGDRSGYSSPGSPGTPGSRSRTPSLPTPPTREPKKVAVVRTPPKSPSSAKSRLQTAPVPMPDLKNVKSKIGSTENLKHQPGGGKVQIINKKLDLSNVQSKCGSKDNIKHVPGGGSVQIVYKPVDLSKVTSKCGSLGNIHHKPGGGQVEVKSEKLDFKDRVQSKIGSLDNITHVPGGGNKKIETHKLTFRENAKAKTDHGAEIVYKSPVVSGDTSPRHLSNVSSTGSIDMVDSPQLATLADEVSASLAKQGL
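Assay mix: 1 uM His-tagged tau, 30 uM sodium octadecylsulfate, thioflavine S dye in HEPES/NaCl/DTT buffer. Compound is added prior to the inducer. Fluorescence after 15 h at 37 C.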
YjeE inh: qHTS Assay for Inhibitors of YjeE; 71,000 tested, 0.05% active; Potency, µM; purified YjeE enzyme, qHTS inhibition assay
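Purified YjeE (10 uM) with BODIPY Texas Red-labeled ADP probe (2 uM); compounds pin-transferred, 15 min at room temperature. Binding inhibition read as decreased fluorescence polarization; ADP titration as control.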
ERK AVP inh: qHTS Assay for Inhibitors of the ERK Signaling Pathway using a Homogeneous Screening Assay; 72,000 tested, 0.99% active; Potency, µM (highest dose often 57.5 µM), for inactives: at the top dose activity, negative = inhibition, most hits filed as inhibitors; HEK293-V1b, vasopressin-stimulated pERK AlphaScreen; note: potency is the fitted concentration of half-maximal effect; % is set by controls: 0 for no effect and ±100 for the full control effect; nearly all actives have a fitted effect of over 55% in size
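HEK293 cells stably expressing V1b receptor, preincubated 30 min at 37 °C with compound, then stimulated 5 min with 25 nM vasopressin. Phospho-ERK by AlphaScreen SureFire after 5 h RT; normalized to DMSO and vasopressin; AC50 by Hill fit.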
p53ts 32C tox: qHTS Screen for Compounds that Selectively Target Cancer Cells with p53 Mutations: Cytotoxicity of p53ts Cells at the Permissive Temperature. H1299-p53A138V at 32C, ATP luminescence viability, 24 h. Potency, µM (titrated, usually from 46.1 µM), for the others: at the highest dose activity change, negative = cytotoxicity, hits mostly cytotoxic. 130,000 tested, 0.93% active;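 note: potency is the fitted concentration of half-maximal effect; 0% = DMSO and -100% = full killing by reference compound; nearly all actives have a fitted effect of over 55% in size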
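H1299-p53 A138V cells (temperature-sensitive p53) exposed 24 h to up to 46 uM compound at 32C, where p53 is wild-type in conformation. Viability read as ATP luminescence and normalised to DMSO and 100 uM tamoxifen. AC50 fitted with the Hill equation.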
* = called active by the depositor; i = inactive; ? = inconclusive; · = no result shown; ! = a repeat was not active; [ ] = remark or other dose. This is a sample that favours compounds with a hit; in the whole collection about 3.2% have one here. Calls come from the whole dose curve; as a rule, active = well fitted curve in the direction sought with a large enough effect; inconclusive = small, poorly fitted or top-dose-only effect, or another doubt; inactive = no such curve, though single readings can be large; an effect the other way counts as inactive or inconclusive.

SMILES	DNA Pol III inh	p53ts 39C kill	Tau fil binding	YjeE inh	ERK AVP inh	p53ts 32C tox
COc1cccc(NC(=O)Cn2c(SCC(=O)N3CCOCC3)nc3ccccc32)c1	-5%	0%	6%	i	4%	-13%
C=CCNc1nc2c(c(=O)[nH]c(=O)n2C)n1Cc1cccc(C)c1	4%	7.9µM*	-6%	i	·	6.3µM*
CCOC(=O)c1cccc(NC(=O)N2CC(CC)Oc3ccccc32)c1 (stereo not given)	·	-21%	·	·	·	-1%
C[C@@H]1OC2C3=C(C(=O)[C@H]4O[C@@H]4[C@H]3O)[C@@H]1[C@H]1[C@H](C)OC=C3[C@H](O)[C@H]4O[C@H]4/C(=N\OCc4ccccc4)[C@@]321	·	4µM*	·	·	27%[11.5 µM]	13%[9.22 µM]
CCN(CCCNC(=O)CN(C)S(=O)(=O)c1cccc2nsnc12)c1cccc(C)c1	-1%	-8%	16µM*	i	11%	0%
COc1ccc(Cl)cc1NC(=S)NCc1ccccn1	·	-6%	·	·	·	·
CCOCCCn1c(C)nc2c(c1=O)c1nc3ccccc3nc1n2CCC1=CCCCC1	-11%	31%	1.6µM*	i	-13%	2%
Cn1nc(C(=O)Nc2ccccc2C#N)c2c1-c1ccccc1SC2	·	24%	·	·	·	8%
CC(=O)NC(Cc1c[nH]c2ccccc12)C(=O)OCC(=O)Nc1ccc2c(c1)OCO2 (stereo not given)	-5%	9%	-8%	i	-17%	7%
Oc1ccc([C@@H]2CNCCc3c2cc(O)c(O)c3Cl)cc1	-6%	-16%	?	i	-8%	0%
Cc1cc(C)n(-c2nc3ccccc3nc2Nc2ccc3[nH]c(=O)[nH]c3c2)n1	6%	0%	1.3µM*	i	-26%	0%
CCOc1ccc(-c2cc(C(=O)NCCCN3CCN(CC)CC3)c3ccccc3n2)cc1	-2%	13µM*	10%	i	-10%	13µM*
Cc1ccc(-n2ncc3c(N4CCN(CCO)CC4)ncnc32)cc1Cl	·	-29%	·	·	·	-11%
CCn1cc(/C=C(\NC(=O)c2ccccc2Cl)C(=O)NCCCn2ccnc2)c2ccccc21	·	-15%	·	·	·	-2%
CCOc1ccc(NC(=O)Nc2ccc3nccnc3c2)cc1	-2%	8%	25µM*	i	-5%	6%
Cc1cc(C(=O)COC(=O)c2n[nH]c3ccccc23)c(C)n1C	3%	3.2µM*	42%	i	?	2.5µM*
COC(=O)[C@@]1(C)CCC[C@@]2(C)c3ccc(O)c(C(C)C)c3CCC21 (stereo not given in full)	·	20µM*	·	·	-27%	?
Cc1ccc(NC(=O)C2(c3cccs3)CCOCC2)cc1Cl	·	-4%	·	·	·	5%
CCC1SC(=NC(=O)c2ccc(Cl)c(Cl)c2)NC1=O (stereo not given)	-3%[11.4 µM]	7.9µM*	3%[11.4 µM]	i	47%	7.9µM*
COC(=O)c1cccc(Nc2nc3ccccc3nc2C)c1	4%	-8%	40%	i	25µM*	?
O=C(Nc1ccc2c(c1)OCCO2)c1ccc(Br)c(S(=O)(=O)N2CCOCC2)c1	-6%[11.4 µM]	-2%	-5%[11.4 µM]	i	7.9µM*	?
COc1cccc(Cn2c(=O)c(-c3cccc(C#N)c3)nc3cnc(Nc4ccccc4)nc32)c1	-8%	2%	30%	i	20%	-10%
CC(CCC(=O)O)(c1cc(Br)c(O)c(Br)c1)c1cc(Br)c(O)c(Br)c1	-12%[11.4 µM]	19%[9.22 µM]	2%[11.4 µM]	i	-4%[11.5 µM]	11%[9.22 µM]
CC(=O)N1CCc2nc3sc(C(=O)c4ccc(F)cc4)c(N)c3c(C(F)(F)F)c2C1	·	-3%	·	·	·	6%
COc1ccc(NC(=O)Nc2cc(C)ccn2)cc1	-5%	6.3µM*	16%	i	9%	7.9µM*
SMILES	DNA Pol III inh	p53ts 39C kill	Tau fil binding	YjeE inh	ERK AVP inh	p53ts 32C tox
COc1cccc(C2c3c(-c4ccccc4O)n[nH]c3C(=O)N2CCc2ccc(OC)c(OC)c2)c1 (stereo not given)	·	?	·	·	·	-7%
Cc1ccccc1NS(=O)(=O)c1ccc2[nH]cc(C(=O)NCCc3ccccc3)c(=O)c2c1	·	-11%	·	·	·	-19%
CCc1cccc(-n2c(=O)c3cccnc3n2CC(=O)Nc2ccc(OC)c(Cl)c2)c1	·	-3%	·	·	·	11%
COC(=O)c1sccc1S(=O)(=O)N(CC(=O)Nc1cc(F)ccc1F)c1ccc(C)c(C)c1	·	-12%	·	·	·	5%
Cc1cc(NC(=O)c2cnn3c(C(F)F)cc(-c4ccccc4)nc23)no1	-1%	-4%	?	i	?	-7%
COc1ccc(OC)c(S(=O)(=O)Nc2ccc(C(N)=O)cc2)c1	-8%	10%	-2%	i	-13%	7%
FC(F)(F)c1cc(CO[C@H]2CCCN[C@H]2c2ccccc2)cc(C(F)(F)F)c1	-13%	13µM*	?	i	-20%	?
CCCCN(CC)CCCNC(=O)c1sc2nc(C)cc(C)c2c1-n1cccc1	·	?	·	·	·	5%
CCCCCCC#CC1C=CC(Oc2ccc(C=O)cc2)C(CO)O1 (stereo not given)	·	4%[9.22 µM]	·	·	12%[11.5 µM]	3%[9.22 µM]
CC(Oc1ccc(Br)cc1)C(=O)NCc1cccnc1 (stereo not given)	·	0%	·	·	·	1%
CCOc1ccc(NC(=O)/C=C/c2ccccc2)c([N+](=O)[O-])c1	·	1%	·	·	·	·
Cc1ccc(-c2nc(CS(=O)CC(=O)N3CCN(c4cccc(Cl)c4)CC3)c(C)o2)cc1 (stereo not given)	·	13µM*	·	·	·	-7%
CCc1ccc(NC(=O)NCCN2CCc3ccccc3C2)cc1	4%	-18%	13µM*	i	36%	0%
Cc1cccc(-n2ncc3c(N4CCCC(C)C4)ncnc32)c1 (stereo not given)	·	2.5µM*	·	·	·	4µM*
COc1ccc2[nH]cc(CCNc3nc(-c4ccc(N(C)C)cc4)nc4ccccc34)c2c1	-2%	13µM*	459%	i	?	10µM*
CCOc1ccc(-c2cc(C(=O)NCCc3ccc(C)cc3)c3ccccc3n2)cc1	·	16µM*	·	·	·	-20%
COc1ccc(-c2coc3cc(O)ccc3c2=O)c(OC)c1	·	-8%	·	·	10%	9%
O=S(=O)(c1cccc2c(Cl)cccc12)N1CCCNCC1	-6%	16µM*	?	i	2%	-3%
CCCCn1nc(NC(=O)c2cccc(Cl)c2)c2cc3ccccc3nc21	·	-12%	·	·	·	4%
O=C(Nc1cccc(Cl)c1)N1CC2CCCN2c2ccccc21 (stereo not given)	·	10µM*	·	·	·	0%
